Where “and” joins values, the source holds several entries; their conditions need not be identical. Identical values can stand only once. In all, about 390,000 compounds went through this assay and about 820 (0.21%) were called active. About 3% were inconclusive and are not listed. The call rests on the fitted dose curve; in most records, active means well fitted inhibition curve with a large enough effect; inconclusive means small, poorly fitted or top-dose-only effect, or another doubt; inactive means no such curve, though single readings can be large or run the other way. Only a selection was taken, and actives are over-represented in it overall. Some compounds were tested as several samples or in several runs, with calls that do not always agree.
Each molecule was assayed against Histone acetyltransferase KAT2A (Homo sapiens) (UniProt Q92830) (assay: qHTS Assay for Inhibitors of GCN5L2). Details: GCN5L2 HAT assay, ThioGlo1 CoA-SH fluorescence; series mostly up to 58.9 µM.
Procedure, shortened: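 qHTS, 1536-well. 20nM enzyme, pH 7.5 HEPES/EDTA/Tween-20 buffer; 15 min compound preinc., RT. Start: 75uM H3(1-25), 70uM AcCoA, 50uM ThioGlo1. Read Ex340/Em540 at t=0 (autofluorescence flag) and t=20 min.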
Potency means the concentration at half of the fitted maximal effect.

Chain of Histone acetyltransferase KAT2A (Homo sapiens) (Q92830 whole entry, looked up): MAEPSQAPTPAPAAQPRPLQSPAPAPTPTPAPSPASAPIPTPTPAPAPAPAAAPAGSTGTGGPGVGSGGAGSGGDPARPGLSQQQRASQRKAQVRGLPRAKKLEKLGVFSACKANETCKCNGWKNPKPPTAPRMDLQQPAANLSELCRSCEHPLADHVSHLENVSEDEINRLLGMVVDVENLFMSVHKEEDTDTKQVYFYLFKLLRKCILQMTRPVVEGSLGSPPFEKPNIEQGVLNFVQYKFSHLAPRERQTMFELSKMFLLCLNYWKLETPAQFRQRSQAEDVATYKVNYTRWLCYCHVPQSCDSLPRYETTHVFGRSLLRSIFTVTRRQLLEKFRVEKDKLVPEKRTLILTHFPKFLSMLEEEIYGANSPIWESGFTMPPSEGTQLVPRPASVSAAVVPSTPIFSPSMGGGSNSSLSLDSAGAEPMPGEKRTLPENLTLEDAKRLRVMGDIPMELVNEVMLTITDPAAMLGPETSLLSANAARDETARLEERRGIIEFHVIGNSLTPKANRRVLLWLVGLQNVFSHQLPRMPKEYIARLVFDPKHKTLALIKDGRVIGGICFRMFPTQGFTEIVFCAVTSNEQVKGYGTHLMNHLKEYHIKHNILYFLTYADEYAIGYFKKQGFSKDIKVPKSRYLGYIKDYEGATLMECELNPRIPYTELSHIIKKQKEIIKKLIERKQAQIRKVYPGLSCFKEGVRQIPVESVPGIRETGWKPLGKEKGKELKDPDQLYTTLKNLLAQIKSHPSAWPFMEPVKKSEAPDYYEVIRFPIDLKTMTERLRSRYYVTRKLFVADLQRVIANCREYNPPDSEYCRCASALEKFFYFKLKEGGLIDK

Potency, inactive:
OCC(CO)NC1C[C@](O)(CO)[C@@H](O)[C@H](O)[C@H]1O (some centres not stated), COc1ccc(N2CCN(S(=O)(=O)c3ccc4c(c3)NC(=O)C(C)C(=O)N4)CC2)cc1 (configuration not stated), CCOC(=O)C(Cc1ccc(N)cc1)N1C(=O)c2ccccc2C1=O (configuration not stated), O=C(Cc1ccc(S(=O)(=O)N2CCOCC2)s1)N1CCN(c2ccc(C(F)(F)F)cc2[N+](=O)[O-])CC1, O=C(c1ccncc1)N1CCC2(CCCN(C(c3ccccc3)c3ccccc3)C2)CC1, O=C(O)CCC(=O)O, COc1ccc(S(=O)(=O)N2CCN(c3ccc(F)cc3)CC2)cc1-c1noc(C)n1, CC(=O)N1CCN(C(=O)c2cc(-c3ccc(Cl)s3)nc3ccccc23)CC1, CC1(C)O[C@@H]2C[C@@H]3[C@H]4C[C@@H](F)C5=CC(=O)C=C[C@]5(C)[C@@]4(F)[C@@H](O)C[C@]3(C)[C@]2(C(=O)CO)O1, O=C(c1ccncc1)N1CCC2(CCN(Cc3cc(C(F)(F)F)cc(C(F)(F)F)c3)CC2)CC1, Nc1nc2c(ncn2[C@@H]2O[C@H](COP(=O)(O)OP(=O)(O)OP(=O)(O)O)[C@@H](O)C2O)c(=O)[nH]1 (some centres not stated), COC(=O)c1sc2[nH]c(=S)n(N)c(=O)c2c1C, CCN(c1ccccc1)S(=O)(=O)c1cc(C(=O)NCc2ccccn2)ccc1C, C=C1/C(=C\C=C2\CCCC3(C)C2CCC3C(C)/C=C/C(O)C2CC2)CC(O)CC1O (configuration not stated), Cc1c(C)n(Cc2ccc(Cl)cc2)c2ccc(C(=O)N3CCN(c4ccccc4F)CC3)cc12, CCN(Cc1ccncc1)C(=O)[C@@H](CO)c1ccccc1, CO[C@@]12[C@@H](COC(N)=O)C3=C(C(=O)C(C)=C(N)C3=O)N1C[C@@H]1N[C@@H]12, Cc1ccc(/C(=C/CN2CCCC2)c2ccccn2)cc1, COc1ccccc1-c1nc(NCc2cccs2)c2ccccc2n1, N#Cc1ccc(CN2CCCC3(CCN(C(=O)c4ccco4)CC3)C2)cc1, O=C(O)C(O)[C@@](O)(Cc1ccc(O)cc1)C(=O)O (some centres not stated), C[C@]12CC[C@@H]3C(=CCc4cc(O)ccc43)[C@@H]1CCC2=O, Cc1cccn2c(=O)c(C=O)c(Nc3ccc(S(N)(=O)=O)cc3)nc12, C=CCOC(=O)C(=C)C, Fc1ccc(Cl)cc1-c1nc(Nc2ccncc2)c2nccnc2n1, O=C(c1cnccn1)N1CCC[C@@]2(CCN(Cc3ccncc3)C2)C1, CC(C)[C@@H]1NC(=O)[C@H](Cc2ccccc2)NC(=O)[C@@H](CC(=O)O)NC(=O)CNC(=O)[C@H](CCCNC(=N)N)NC1=O, Cn1cc(-c2nc3cnc(N4CCNCC4)nc3n(CCc3ccccc3)c2=O)c2ccccc21, CCOc1ccc(NC(=O)c2ncoc2-c2ccco2)cc1, O=C(CN(c1cc(C(F)(F)F)ccc1Cl)S(=O)(=O)c1ccccc1)NCc1cccnc1, COc1ccc(-c2nc3ccc(C(=O)NCc4ccc(C)cc4)cc3nc2-c2ccc(OC)cc2)cc1, CC(CCC(=O)O)C1CCC2C3C(O)C[C@@H]4CC(O)CC[C@@]4(C)C3CC[C@@]12C (some centres not stated), O=C(O)CCCCC(=O)O, O=C1C(c2[nH]c3ccccc3c2O)=Nc2ccccc21, H-EHIPA-OH, COc1ccc(C(=O)N2CCC3(CC2)CCN(c2ccccn2)CC3)cc1, Cc1cn([C@H]2CC(F)[C@@H](CO)O2)c(=O)[nH]c1=O (some centres not stated), Nc1ncnc2c1ncn2C1CC(O)C(CO)O1 (configuration not stated), O=c1ccn([C@@H]2O[C@H](COP(=O)(O)OP(=O)(O)OP(=O)(O)O)[C@@H](O)[C@H]2O)c(=O)[nH]1, CC(C)=CC1C(C(=O)O)C1(C)C (configuration not stated), CC[C@H](C)[C@H](NC(=O)[C@H](CCCNC(=N)N)NC(=O)[C@H](CCCNC(=N)N)NC(=O)[C@H](CC(C)C)NC(=O)[C@H](Cc1ccccc1)NC(=O)CNC(=O)CNC(=O)[C@@H](N)Cc1ccc(O)cc1)C(=O)N[C@@H](CCCNC(=N)N)C(=O)N1CCC[C@H]1C(=O)N[C@@H](CCCCN)C(=O)N[C@@H](CC(C)C)C(=O)N[C@@H](CCCCN)C(=O)N[C@@H](Cc1c[nH]c2ccccc12)C(=O)N[C@@H](CC(=O)O)C(=O)N[C@@H](CC(N)=O)C(=O)N[C@@H](CCC(N)=O)C(=O)O, CC(C)C1=CC2=CC[C@@H]3[C@](C)(CO)CCC[C@]3(C)C2CC1 (some centres not stated), Nc1nc2c(nc(Cl)n2C2OC(CO)C(O)C2O)c(=O)[nH]1 (configuration not stated), COc1ccc(CNC(=O)C(Cc2ccccc2)n2cccc2)cc1 (configuration not stated), Oc1ccc(Cl)c2c1CCC2, O=C(Nc1cccc(C(F)(F)F)c1)c1ccc(N2CCNCC2)c([N+](=O)[O-])c1, O=P(O)(O)OC[C@H](O)CO, CCCCCCCC/C=C\CCCCCCCC(=O)OC[C@H](CO)OC(C)=O, CC(=O)OCC(=O)[C@@]1(O)CCC2C3CCC4=CC(=O)CC[C@]4(C)C3C(=O)C[C@]21C (some centres not stated), C=C(C)C1CC=C(CO)CC1 (configuration not stated), COc1cccc(Cn2c(=O)cnc3cncnc32)c1, C[C@H]1CCC[C@@]2(C)CCCC[C@]12O, CNc1ncnc2ccc(-c3cccc(NS(C)(=O)=O)c3)cc12, CC(C)Cn1c(=O)c2ccccc2n2c(-c3cccc(Cl)c3)nnc12, FCOC(C(F)(F)F)C(F)(F)F, CCCCCCCCCCCC(=O)O, O=C(Nc1ccccc1)N[C@H]1C[C@H](C(=O)O)Nc2cc(Cl)cc(Cl)c21, O=C(Nc1ccc(O)cc1)c1ccccc1O, NC(=O)C(=O)N/N=C/c1ccc([N+](=O)[O-])o1, CC1=C(/C=C/C(C)=C/C=C/C(C)=C/C=C/C=C(C)/C=C/C=C(C)/C=C/C(=O)[C@]2(C)C[C@@H](O)CC2(C)C)C(C)(C)C[C@H](O)C1, O=c1c(O)c(-c2ccc(O)cc2)oc2ccccc12, O=c1cnc2cnc(Nc3ccccc3)nc2n1Cc1ccc(F)cc1, Cc1nc2cnc(N3CCN(C)CC3)nc2n(C[C@H]2CCCO2)c1=O, COc1ccc(-c2nc3cnc(OC)nc3n(Cc3ccc(F)cc3)c2=O)cc1, Oc1ccc(-c2c(-c3ccccc3)nn3c(C(F)(F)F)cc(C(F)(F)F)nc23)cc1, O=S(O)S(=O)(=O)O, CN(Cc1ccco1)c1ncncc1-c1ccoc1, COc1ccc(CNc2ncncc2-c2ccccc2OC)c(OC)c1, Cc1cc2nn(-c3ccc(Cl)cc3)nc2cc1NC(=O)C(C)C, O=c1c(CCc2ccccc2)nc2cnc(N3CCNCC3)nc2n1Cc1cccs1, CC(C)=CCC/C(C)=C/CC/C(C)=C/CC/C(C)=C/CO, CC[C@H](C)[C@H](NC(=O)[C@@H](N)CCC(=O)O)C(=O)N[C@@H](CC(C)C)C(=O)N[C@@H](CC(=O)O)C(=O)N[C@H](C(=O)N1CCC[C@H]1C(=O)N[C@@H](CO)C(=O)N[C@H](C(=O)O)[C@@H](C)O)C(C)C, OCCN1CCN(CC/C=C2\c3ccccc3Sc3ccc(C(F)(F)F)cc32)CC1, O=C(Cc1ccccc1)Nc1c(C(=O)N2CCCCCC2)cnn1-c1ccccc1, CC(C)c1cnc(NC(=O)Cc2ccccc2)s1, CC(O)COc1ccccc1 (configuration not stated), C=C(C)C1CC=C(C)C(O)C1 (configuration not stated), C[C@@H]1C(c2ccc(F)cc2)=NN(c2ccc(Br)cc2)[C@H]1C(=O)N1CCOC1=O, C=C1O[C@@](CO)(n2cnc3c(N)ncnc32)[C@H](O)[C@@H]1O, Cc1csc(-c2nc3ccccc3n2C)n1, NC(=O)c1sc(-c2ccsc2)cc1N, CCOC(=O)C1=C(C)Nc2sc(C(=O)c3ccc(Br)cc3)c(N)c2C1c1ccc(C(=O)OC)cc1 (configuration not stated), COCCn1c(=O)c(CCc2ccccc2)nc2cncnc21, O=C(/C=C/c1cccc(F)c1)NC1CC1, Cc1nc2cnc(N3CCN(C)CC3)nc2n(CCC#N)c1=O, COc1cc2c(cc1OC)[C@@H](Cc1cc(OC)c(OC)c(OC)c1)[N+](C)(CCCOC(=O)CC/C=C/CCC(=O)OCCC[N+]1(C)CCc3cc(OC)c(OC)cc3[C@H]1Cc1cc(OC)c(OC)c(OC)c1)CC2 (some centres not stated), COc1ccc(CCCOC(Cn2ccnc2)c2ccc(OC)cc2)cc1 (configuration not stated), O=Cc1c(N2CCN(c3cccc(Cl)c3)CC2)nc2ccccn2c1=O, O=C(Oc1cc(OC(=O)c2ccccc2)c2c(c1)OC(c1ccc(OC(=O)c3ccccc3)c(OC(=O)c3ccccc3)c1)[C@@H](OC(=O)c1ccccc1)C2)c1ccccc1 (some centres not stated), COc1ccc(CNc2ncncc2-c2ccccc2C)c(OC)c1, FC(F)(F)Oc1ccc(-c2cn3cccnc3n2)cc1, CCOC(=O)C1C/C(=C\C(C)=O)c2cccc(C(F)(F)F)c2O1 (configuration not stated), COc1ccccc1CNc1ncnc2ccc(-c3c(C)noc3C)cc12, NCCC(=O)c1ccccc1N, Cc1ccccc1-c1ccc(C(=O)O)s1, COCCn1c(=O)c(-c2cccs2)nc2cncnc21

Potency, inactive and 11.2 µM (active):
C#CCCCCCCCCCCCCCCCC(=O)O

Potency, active:
Cc1ccc(C2C(C#N)C(C#N)N3CCCN23)cc1 (configuration not stated) 22.4 µM, COc1cc(OC)cc(C(=O)NC(=S)N2CCN(c3ccc(C(F)(F)F)cc3[N+](=O)[O-])CC2)c1 2 µM, FC(F)(F)C1CCCN(c2nsc3ccccc23)C1 (configuration not stated) 2.82 µM, O=C(NCc1ccccn1)c1ccc2nc(-c3ccco3)c(-c3ccco3)nc2c1 11.2 µM, CC(C)(O)c1ccccc1CC[C@H](SCC1(CC(=O)O)CC1)c1cccc(/C=C/c2ccc3ccc(Cl)cc3n2)c1 20 µM, CCc1nc(-c2cc(S(=O)(=O)N3CCN(c4ccc(OC)cc4)CC3)ccc2OC)no1 25.1 µM, O=C(Nc1c(C(=O)N2CCCCC2)cnn1-c1ccccc1)c1ccco1 17.8 µM, CCOC(=O)c1sc(=S)n2c1[nH]c(=O)c1ccc(C(=O)OC)cc12 35.5 µM, COc1ccc(-c2cn3cccnc3n2)cc1 31.6 µM, Cc1ccc(C)n1C(Cc1ccccc1)C(=O)O (configuration not stated) 22.4 µM, Oc1c(Cl)cc(Cl)c(Cl)c1Cc1c(O)c(Cl)cc(Cl)c1Cl 12.6 µM, N#Cc1cccc(-c2nc3cnc(N4CCNCC4)nc3n(C3CC3)c2=O)c1 28.2 µM, Cc1ccc(-c2nn(-c3ccccc3)cc2/C=C2\SC(=S)N(CCCCCC(=O)O)C2=O)o1 25.1 µM, O=c1[nH]c2ccccc2n2c(-c3ccccc3)nnc12 22.4 µM, CCCc1cc(=S)n2c([nH]c3ccccc32)c1C#N 22.4 µM

Reference: PubChem BioAssay AID504327 (National Center for Advancing Translational Sciences (NCATS), 2011)
